Compound activity: PubChem BioAssay, several laboratories
Most compounds without a hit are left out; they make up all but 3.9% or so of the library.
CCHF vOTU inh-1 – CCHFV vOTU protease inhibition. inhibition, % at 11.5 µM. Pep-AMC fluorescence. actives 0.55% (n = 370,000). AID 651958; in the data active means inhibition above about 30%; further: 0% = vehicle wells with enzyme and 100% = no enzyme wells
Anthrax LF inh2 – inhibitors of Bacillus anthracis lethal factor protease. AID 588501. inhibition, % at 10 µM. actives 0.12% (n = 360,000). P15917. multiplex microsphere protease cleavage assay, LF; further: plate controls were buffer without enzyme for full effect and enzyme alone for no effect
Target sequence (P15917 whole entry, looked up): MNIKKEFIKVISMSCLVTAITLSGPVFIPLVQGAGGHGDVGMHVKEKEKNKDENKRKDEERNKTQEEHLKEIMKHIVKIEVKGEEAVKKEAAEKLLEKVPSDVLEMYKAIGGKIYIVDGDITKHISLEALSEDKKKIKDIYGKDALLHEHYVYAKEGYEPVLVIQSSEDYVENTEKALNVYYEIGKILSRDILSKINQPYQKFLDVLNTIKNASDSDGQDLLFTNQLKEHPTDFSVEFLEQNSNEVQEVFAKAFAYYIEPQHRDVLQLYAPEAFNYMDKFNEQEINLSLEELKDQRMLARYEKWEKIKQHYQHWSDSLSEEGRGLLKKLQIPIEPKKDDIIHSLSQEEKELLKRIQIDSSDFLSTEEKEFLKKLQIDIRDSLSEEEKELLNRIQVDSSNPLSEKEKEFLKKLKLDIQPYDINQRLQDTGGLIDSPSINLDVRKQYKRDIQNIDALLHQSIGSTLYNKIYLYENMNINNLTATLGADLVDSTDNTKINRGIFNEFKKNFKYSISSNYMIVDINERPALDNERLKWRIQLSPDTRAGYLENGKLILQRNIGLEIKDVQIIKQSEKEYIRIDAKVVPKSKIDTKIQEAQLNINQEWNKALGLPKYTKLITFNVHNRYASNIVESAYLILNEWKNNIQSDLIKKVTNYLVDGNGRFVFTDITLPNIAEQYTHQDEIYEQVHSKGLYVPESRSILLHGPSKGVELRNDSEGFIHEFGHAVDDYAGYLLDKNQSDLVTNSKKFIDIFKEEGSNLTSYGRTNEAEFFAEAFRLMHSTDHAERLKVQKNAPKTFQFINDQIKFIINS
SARS 3CLpro inh – SARS-CoV 3CLpro protease inhibition; P0C6X7; recombinant SARS-CoV 3CLpro, quenched FRET peptide cleavage; inhibition, % at 6 µM; actives 0.14% (n = 290,000); in the data active means inhibition above about 12%
BoNT F protease – inhibitors of Botulinum neurotoxin F light chain protease. Multiplex microsphere protease cleavage assay, flow cytometry. inhibition, % at 10 µM. actives 0.22% (n = 360,000). AID 588497; in the data active means inhibition above about 35%, passing the limit was not always enough; inconclusive means no clear call, values can overlap the other calls; further: plate controls were buffer without enzyme for full effect and enzyme alone for no effect
BoNT-A LC inh2 – inhibitors of Botulinum neurotoxin A light chain protease; inhibition, % at 10 µM; actives 0.17% (n = 360,000); AID 588499; multiplex microsphere protease substrate cleavage, flow cytometry; further: plate controls were buffer without enzyme for full effect and enzyme alone for no effect
Bead autofluor – counter-screen for toxin protease inhibitors: compound fluorescence | compound autofluorescence counterscreen, microsphere flow cytometry; stronger effect = higher value | fluorescence intensity (no concentration beside the values) | actives 3.1% (n = 360,000) | AID 624483; in the data active means fluorescence intensity above about 16000; inconclusive means no clear call, values can overlap the other calls
CCHF vOTU inh-2 – CCHFV vOTU protease inhibition, confirmation; shares compounds with CCHF vOTU inh-1; Recombinant CCHFV vOTU, Pep-AMC fluorescence; inhibition, % at 11.5 µM; actives 17% (n = 1,900); AID 686976; in the data active means inhibition above about 30%
Starred values were filed as active, the others as inactive; ? = inconclusive; . = no result shown. Unless noted, no stated cut-off is given here; in the data, active means inhibition above about 30%; inconclusive means no clear call, values can overlap the other calls; inactive means below that.

SMILES	CCHF vOTU inh-1	Anthrax LF inh2	SARS 3CLpro inh	BoNT F protease	BoNT-A LC inh2	Bead autofluor	CCHF vOTU inh-2
O=C(COC(=O)CC1CC2CCC1C2)Nc1ccc(F)cc1Cl (stereo not drawn)	2.2	0.9	.	-1.0	0.9	5240	.
Nc1cc2c(cc1Br)[nH]c(=O)c1ccccc12	100.5*	22.3	.	6.8	11.5	3658	83.7*
O=C(NCCCN1CCCCC1)c1ccc2c(c1)NC(=O)C(N1CCCCC1)S2 (stereo not drawn)	2.4	-1.3	1.3	-6.8	-0.1	3468	.
Cc1ccc(NC2=NC(c3ccc(F)cc3)n3c(nc(C)cc3=O)N2)c(C)c1 (stereo not drawn)	-13.5	1.5	1.6	?	-6.7	3712	.
Cn1cc(/C=C2\SC(=S)N(NC(=O)c3ccccc3Cl)C2=O)c2ccccc21	30.7*	23.1	2.2	9.3	25.8	3678	27.1
Nc1cc2nc3ccccc3oc-2cc1=O	27.4	4.3	-0.8	-10.6	2.8	4243	.
Cc1[nH]n(-c2ccccc2)c(=O)c1C(c1ccc(O)c([N+](=O)[O-])c1)c1c(C)[nH]n(-c2ccccc2)c1=O	70.0*	-1.0	6.2	-16.4	0.0	4215	-7.9
Cc1nnc(N/N=C/c2c(Cl)cccc2Cl)n1N	74.5*	-1.5	8.1	-6.9	-2.4	6695	-7.9
CCN(CC(=O)c1c(N)n(C)c(=O)n(C)c1=O)c1cccc2ccccc12	82.3*	-4.5	-0.9	-5.8	0.1	2559	-7.8
COc1ccc(NC(=O)Cn2nc(C(F)(F)F)c3c2CCCC3)c(OC)c1	30.5*	-0.3	-0.3	-4.1	?	21156*	-20.6
Cc1cc(C)nc(Nc2n[nH]c(COc3ccccc3)n2)n1	-4.8	-1.8	-4.7	-1.6	-0.4	2394	.
CNC(=S)NNC(=O)c1cccn(Cc2cccc(C(F)(F)F)c2)c1=O	-0.3	6.0	1.7	4.9	0.1	3716	.
COc1nc(-c2ccc(C)cc2)ccc1-c1noc(-c2cccnc2)n1	-1.4	0.2	.	-1.6	1.1	3859	.
CC(=O)[C@H]1[C@@H]2C(=O)N(c3cccc(Cl)c3)C(=O)[C@@H]2[C@H]2c3ccccc3C=CN21	93.5*	-0.3	-12.2	-9.9	-0.5	2213	82.0*
CCCCCc1ccc(NC(=O)OCCCN2CCC3(CCC(c4ccccc4)CC3)C2=O)cc1 (stereo not drawn)	13.2	.	.	.	.	.	.
CC(=O)[C@@H]1[C@@H]2C(=O)N(C3CCCCC3)C(=O)[C@@H]2C2c3ccccc3C=CN21 (stereo partly drawn)	.	.	4.0	.	.	.	.
COc1ccc(C(C[N+](=O)[O-])c2c(C)[nH]n(-c3ccccc3)c2=O)cc1 (stereo not drawn)	99.7*	-16.4	-2.3	4.8	-3.1	3570	31.1*
CCCCC1=NN(C(=O)c2ccco2)C(O)(C(F)(F)F)C1 (stereo not drawn)	2.9	-0.2	1.3	-3.9	0.2	4937	.
CC(C(N)=O)N1c2cccc3cccc(c23)S1(=O)=O (stereo not drawn)	-12.2	-6.1	-0.8	-5.4	0.5	4510	.
O=C1Nc2ccc(Br)cc2/C1=C/c1ccc(C(=O)O)cc1	.	.	2.3	.	.	.	.
Cc1ccc(NS(=O)(=O)c2ccc(/C=C/C(=O)O)cc2)cc1Cl	-8.3	2.2	-1.6	-4.1	-1.1	4490	.
COc1ccc(N(/N=C2\Sc3ccccc3C2=O)C(C)=O)cc1	0.8	0.4	-5.1	-1.7	0.5	2045	.
O=c1ccc2cc3c([nH]c4ccc(Br)cc43)oc-2c1O	31.7*	-21.9	4.7	-148.5	-1.4	3469	9.2
CCCN1C(=O)CC(c2ccco2)Sc2ccccc21 (stereo not drawn)	-5.4	-2.3	-1.6	2.4	-0.8	9884	.
CN(C)c1ccc(/C=N/NC(=O)c2cc(=O)[nH]c3ccccc23)cc1	32.5*	-6.9	7.6	-6.2	1.0	5834	2.5
SMILES	CCHF vOTU inh-1	Anthrax LF inh2	SARS 3CLpro inh	BoNT F protease	BoNT-A LC inh2	Bead autofluor	CCHF vOTU inh-2
COc1cccc(-c2nc(-c3ccc4c(c3)NC(=O)CO4)cs2)c1	-8.0	-4.4	3.3	-1.7	-0.8	4238	.
O=C(CNc1cccc2ccccc12)c1ccc([N+](=O)[O-])cc1	30.1*	-3.0	-3.7	-7.6	0.6	2228	-16.6
CC(C)CN(CC(C)C)C(=S)NC1CCCCC1	4.5	-0.8	0.5	7.8	1.0	2018	.
CCCCCCCCN1C(=O)[C@H](CC(=O)NCc2ccc(OC)c(OC)c2)C[C@@]2(C(=O)OC)CC(C)(C)CC=C12	37.4*	.	.	.	.	.	3.3
COC1=CC(=O)c2c(ccc3ncnc(N)c23)C1=O	110.0*	-7.7	.	-22.5	-0.8	3413	108.3*
CCOc1cc(N2CCOCC2)c(OCC)cc1NC(C)C(=O)N1CCN(CC)CC1 (stereo not drawn)	31.2*	-0.7	5.1	0.9	0.8	3138	2.5
CC(C)Sc1nnc(-c2ccc(S(=O)(=O)N3CCOCC3)cc2)n1C	-0.6	10.7	6.9	5.3	-0.2	3046	.
O=C(Nc1ccc(F)cc1)OCc1cn(Cc2ccc(F)c(F)c2)nn1	7.5	.	.	.	.	.	.
CCN1CCN(c2oc(-c3ccccc3C)nc2S(=O)(=O)c2ccccc2)CC1	35.5*	-8.1	.	5.1	1.3	?	4.4
CC(CN1CCOCC1)OC(=O)c1ccccc1Br (stereo not drawn)	32.3*	-0.9	3.1	-0.6	-0.5	2955	-28.0
O=C(O)c1ccccc1NS(=O)(=O)c1ccc(N/N=C/c2ccc(O)c(O)c2)c([N+](=O)[O-])c1	42.1*	-1.1	.	2.2	-0.4	3657	45.8*
O=C(O)c1cccc(Cn2c(Cl)c(/C=N/NC(=O)c3cc4ccccc4cc3O)sc2=O)c1	30.2*	6.3	3.1	-5.2	-0.9	4688	23.4
O=C(c1ccco1)[C@@H]1[C@@H]2C(=O)N(c3ccc(F)cc3)C(=O)[C@@H]2C2c3ccccc3C=CN21 (stereo partly drawn)	85.8*	.	-7.1	.	.	.	40.3*
CCCCN(CCCC)S(=O)(=O)c1ccc(NC(=O)c2ccc([N+](=O)[O-])cc2Cl)cc1	29.9*	-1.5	2.4	-0.6	-0.5	2126	-7.8
O=C(CSc1nnnn1C1CC1)N1CCN(c2ccccc2F)CC1	33.0*	-1.6	.	-1.1	-0.1	3999	-2.0
Fc1ccc(-c2nnc3n2CCCCC3)cc1	8.6	-4.6	3.8	3.6	0.6	3403	.
COc1ccccc1-c1nnc2sc(COc3ccc(Cl)cc3Cl)nn12	-0.3	-1.8	-2.3	-15.8	-0.2	6462	.
Cc1ccc2nc(-c3ccc(NC(=O)c4ccco4)cc3)[nH]c2c1	.	-1.8	-1.4	-8.1	-1.3	8399	.
CC(NC(=O)C(=O)N/N=C/c1ccccc1)c1ccccc1 (stereo not drawn)	9.6	5.5	0.4	-1.0	1.0	4281	.
O=C(Nc1cccc(OC(F)(F)F)c1)C1Cc2c(-c3ccccc3Oc3ccccc3)ccnc2O1 (stereo not drawn)	30.0*	-4.6	.	-6.1	-1.0	4142	-5.2
CCc1ccc(OCC(=O)NC(NC(=S)Nc2ccccc2C)C(Cl)(Cl)Cl)cc1 (stereo not drawn)	29.8*	-2.1	1.0	-2.3	0.3	2198	-23.8
